Measured values as given in PubChem BioAssay AID1159580 (chemical genetic matrix, 2015).
Values joined by “and” are separate entries in the source; they are usually repeats but may differ in a detail not shown here. Equal values may be shown once. About 2,000 (36%) of roughly 5,500 compounds were called active. Not shown: some 18% with an inconclusive outcome. No stated cut-off is given here; in the data, active means normalized growth mostly below about 0.91 (no sharp cut-off); inconclusive means no clear call, values can overlap the other calls; inactive means mostly above about 0.92. This is one part of the list.

Test: chemical genetic growth profiling, strain panel (AID 1159580);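 further: tested at 20 µM; growth read once vehicle control cultures reached saturation at 30 °C; 1 = growth at the plate median or of vehicle wells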
Conditions: S. cerevisiae deletion strains, growth OD

CN1CCC[C@@H]1CCO[C@](C)(c1ccccc1)c1ccc(Cl)cc1
normalized growth (locus YAL013W, strain DEP1, stronger effect = lower value): 0.998 (inactive) | normalized growth (locus YAL021C, strain ccr4, stronger effect = lower value): 0.88 (active) | normalized growth (locus YAL026C, strain drs2, stronger effect = lower value): 0.62 (active) | normalized growth (locus YAL030W, strain snc1, stronger effect = lower value): 1 (inactive) | normalized growth (locus YBL061C, strain skt5, stronger effect = lower value): 0.998 (inactive) | normalized growth (locus YBR009C, strain hhf1, stronger effect = lower value): 0.957 (inactive) | normalized growth (locus YBR021W, strain FUR4, stronger effect = lower value): 0.671 (active) | normalized growth (locus YBR023C, strain chs3, stronger effect = lower value): 0.949 (inactive) | normalized growth (locus YBR171W, strain sec66, stronger effect = lower value): 0.997 (inactive) | normalized growth (locus YBR229C, strain ROT2, stronger effect = lower value): 1.01 (inactive) | normalized growth (locus YBR231C, strain swc5, stronger effect = lower value): 0.984 (inactive) | normalized growth (locus YBR279W, strain paf1, stronger effect = lower value): 0.964 (inactive) | normalized growth (locus YCL011C, strain gbp2, stronger effect = lower value): 0.959 (inactive) | normalized growth (locus YCL016C, strain dcc1, stronger effect = lower value): 0.968 (inactive) | normalized growth (locus YCL029C, strain bik1, stronger effect = lower value): 0.991 (inactive) | normalized growth (locus YCL069W, strain vba3, stronger effect = lower value): 0.969 (inactive) | normalized growth (locus YCR088W, strain abp1, stronger effect = lower value): 0.999 (inactive) | normalized growth (locus YDL005C, strain med2, stronger effect = lower value): 1 (inactive) | normalized growth (locus YDL035C, strain GPR1, stronger effect = lower value): 0.913 (inactive) | normalized growth (locus YDL040C, strain nat1, stronger effect = lower value): 1 (inactive) | normalized growth (locus YDL074C, strain BRE1, stronger effect = lower value): 0.817 (inactive) | normalized growth (locus YDL101C, strain DUN1, stronger effect = lower value): 1.01 (inactive) | normalized growth (locus YDL134C, strain PPH21, stronger effect = lower value): 1.01 (inactive) | normalized growth (locus YDL185W, strain tfp1, stronger effect = lower value): 0.99 (inactive) | normalized growth (locus YDL192W, strain arf1, stronger effect = lower value): 1.01 (inactive) | normalized growth (locus YDR001C, strain nth1, stronger effect = lower value): 1.02 (inactive) | normalized growth (locus YDR069C, strain doa4, stronger effect = lower value): 0.955 (inactive) | normalized growth (locus YDR101C, strain arx1, stronger effect = lower value): 0.988 (inactive) | normalized growth (locus YDR137W, strain rgp1, stronger effect = lower value): 1.24 [resistant] (active) | normalized growth (locus YDR150W, strain NUM1, stronger effect = lower value): 1.02 (inactive) | normalized growth (locus YDR159W, strain sac3, stronger effect = lower value): 1.01 (inactive) | normalized growth (locus YDR162C, strain NBP2, stronger effect = lower value): 0.993 (inactive) | normalized growth (locus YDR195W, strain ref2): 1.08 (inactive) | normalized growth (locus YDR297W, strain sur2, stronger effect = lower value): 0.998 (inactive) | normalized growth (locus YDR318W, strain mcm21, stronger effect = lower value): 0.984 (inactive) | normalized growth (locus YDR334W, strain swr1, stronger effect = lower value): 1.01 (inactive) | normalized growth (locus YDR335W, strain msn5, stronger effect = lower value): 0.987 (inactive) | normalized growth (locus YDR388W, stronger effect = lower value): 0.911 (active) | normalized growth (locus YDR392W, strain spt3, stronger effect = lower value): 0.866 (inactive) | normalized growth (locus YDR502C, strain sam2, stronger effect = lower value): 0.97 (inactive) | normalized growth (locus YEL003W, strain gim4, stronger effect = lower value): 0.952 (inactive) | normalized growth (locus YEL037C, strain rad23, stronger effect = lower value): 0.993 (inactive) | normalized growth (locus YEL061C, strain CIN8 (second series), stronger effect = lower value): 1 (inactive) | normalized growth (locus YEL061C, strain CIN8, stronger effect = lower value): 1 (inactive) | normalized growth (locus YER015W, strain faa2, stronger effect = lower value): 0.798 (active) | normalized growth (locus YER016W, strain bim1, stronger effect = lower value): 0.992 (inactive) | normalized growth (locus YER110C, stronger effect = lower value): 0.999 (inactive) | normalized growth (locus YER111C, strain swi4, stronger effect = lower value): 1.02 (inactive) | normalized growth (locus YER155C, strain BEM2 (second series), stronger effect = lower value): 0.818 (active) | normalized growth (locus YER155C, strain BEM2, stronger effect = lower value): 1.03 (inactive) | normalized growth (locus YER167W, strain BCK2, stronger effect = lower value): 1 (inactive) | normalized growth (locus YFR010W, strain ubp6, stronger effect = lower value): 0.898 (active) | normalized growth (locus YGL078C, strain dbp3, stronger effect = lower value): 0.99 (inactive) | normalized growth (locus YGL086W, strain mad1, stronger effect = lower value): 0.973 (inactive) | normalized growth (locus YGL167C, strain pmr1, stronger effect = lower value): 1.02 (inactive) | normalized growth (locus YGL173C, strain kem1, stronger effect = lower value): 0.955 (inactive) | normalized growth (locus YGL227W, strain vid30, stronger effect = lower value): 0.996 (inactive) | normalized growth (locus YGL240W, strain doc1, stronger effect = lower value): 0.919 (inactive) | normalized growth (locus YGL248W, strain PDE1, stronger effect = lower value): 1.01 (inactive) | normalized growth (locus YGL253W, strain hxk2, stronger effect = lower value): 0.916 (inactive) | normalized growth (locus YGR078C, strain PAC10, stronger effect = lower value): 0.95 (inactive) | normalized growth (locus YGR135W, strain pre9, stronger effect = lower value): 0.879 (active) | normalized growth (locus YGR229C, strain SMI1, stronger effect = lower value): 0.491 (active) | normalized growth (locus YGR252W, strain gcn5, stronger effect = lower value): 0.688 (active) | normalized growth (locus YHR013C, strain ard1, stronger effect = lower value): 0.856 (inactive) | normalized growth (locus YHR027C, strain rpn1, stronger effect = lower value): 0.904 (active) | normalized growth (locus YHR030C, strain SLT2, stronger effect = lower value): 0.843 (active) and 0.985 (inactive) | normalized growth (locus YHR079C, strain IRE1 (second series), stronger effect = lower value): 0.994 (inactive) | normalized growth (locus YHR079C, strain IRE1, stronger effect = lower value): 0.992 (inactive) | normalized growth (locus YHR094C, strain hxt1, stronger effect = lower value): 0.994 (inactive) | normalized growth (locus YHR129C, strain ARP1, stronger effect = lower value): 1.01 (inactive) | normalized growth (locus YHR142W, strain chs7, stronger effect = lower value): 0.884 (inactive) | normalized growth (locus YHR200W, strain rpn10, stronger effect = lower value): 1 (inactive) | normalized growth (locus YIL066C, strain RNR3, stronger effect = lower value): 0.978 (inactive) | normalized growth (locus YIL073C, strain SPO22, stronger effect = lower value): 0.904 (inactive) | normalized growth (locus YIL125W, strain kgd1, stronger effect = lower value): 0.999 (inactive) | normalized growth (locus YIR030C, strain dcg1, stronger effect = lower value): 0.993 (inactive) | normalized growth (locus YJL092W, strain hpr5, stronger effect = lower value): 0.982 (inactive) | normalized growth (locus YJL095W, strain BCK1 (second series), stronger effect = lower value): 0.923 (inactive) | normalized growth (locus YJL095W, strain BCK1, stronger effect = lower value): 0.745 (active) and 0.991 (inactive) | normalized growth (locus YJL115W, strain asf1, stronger effect = lower value): 0.999 (inactive) | normalized growth (locus YJL129C, strain trk1, stronger effect = lower value): 0.921 (inactive) | normalized growth (locus YJL134W, strain LCB3, stronger effect = lower value): 1.01 (inactive) | normalized growth (locus YJL154C, strain vps35, stronger effect = lower value): 0.996 (inactive) | normalized growth (locus YJL164C, strain tpk1, stronger effect = lower value): 0.937 (inactive) | normalized growth (locus YJL166W, strain qcr8, stronger effect = lower value): 0.94 (inactive) | normalized growth (locus YJL168C, strain set2, stronger effect = lower value): 1 (inactive) | normalized growth (locus YJL187C, strain SWE1 (second series), stronger effect = lower value): 0.987 (inactive) | normalized growth (locus YJL187C, strain SWE1, stronger effect = lower value): 0.992 (inactive) | normalized growth (locus YJR043C, strain POL32, stronger effect = lower value): 1.03 (inactive) | normalized growth (locus YJR066W, strain TOR1, stronger effect = lower value): 0.97 (inactive)
